From PubChem BioAssay (NCI)
Compounds without any hit were thinned out: in the full panel of roughly 83,000, 20% have a hit.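 Values shown are percent growth following 48 h exposure of cells in 96-well plates to a single concentration of compound; below 10 was considered active.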 Calls of active or inactive are those of the source.

Assays:
Experiment in all cases: NCI-60 one-dose screen, 48 h (100 = growth as untreated, 0 = no growth, -100 = all killed)
Conditions in all cases: 10 µM unless noted
HCT-15 colon = test system: HCT-15 colon
HT29 colon = test system: HT29 colon
SNB-75 CNS = test system: SNB-75 CNS
SNB-19 CNS = test system: SNB-19 CNS
U251 CNS = test system: U251 CNS
PC-3 prostate = test system: PC-3 prostate
SK-MEL-5 melanoma = test system: SK-MEL-5 melanoma
UACC-62 melanoma = test system: UACC-62 melanoma
LOX IMVI melanoma = test system: LOX IMVI melanoma
SK-MEL-28 melanoma = test system: SK-MEL-28 melanoma
SK-MEL-2 melanoma = test system: SK-MEL-2 melanoma
EKVX NSCLC = test system: EKVX NSCLC
SN12C renal = test system: SN12C renal
UO-31 renal = test system: UO-31 renal
TK-10 renal = test system: TK-10 renal
ACHN renal = test system: ACHN renal
CAKI-1 renal = test system: CAKI-1 renal
A498 renal = test system: A498 renal
MOLT-4 leukemia = test system: MOLT-4 leukemia
CCRF-CEM leukemia = test system: CCRF-CEM leukemia

Measured: growth

Cc1c(F)cc(C(N)=O)cc1NCC(=O)Nc1ccc([N+](=O)[O-])cc1
inactive: HCT-15 colon 94% | HT29 colon 105% | SNB-75 CNS 47.2% | SNB-19 CNS 98.5% | U251 CNS 109% | PC-3 prostate 89.5% | SK-MEL-5 melanoma 95.7% | UACC-62 melanoma 84.2% | LOX IMVI melanoma 84.1% | SK-MEL-28 melanoma 103% | SK-MEL-2 melanoma 96.3% | EKVX NSCLC 61.4% | SN12C renal 73.2% | UO-31 renal 56.7% | TK-10 renal 62.6% | ACHN renal 92.9% | CAKI-1 renal 62.3% | A498 renal 22.9% | MOLT-4 leukemia 105%

Nc1nc(Nc2ccccc2SSc2ccccc2Nc2nc(N)nc(-c3cccc(Br)c3)n2)nc(-c2cccc(Br)c2)n1
active: U251 CNS -43.9% | LOX IMVI melanoma -62.1% | UO-31 renal -7.87%
inactive: HCT-15 colon 50.8% | HT29 colon 108% | SNB-75 CNS 53.9% | SNB-19 CNS 25.4% | PC-3 prostate 34.7% | SK-MEL-5 melanoma 91.2% | UACC-62 melanoma 88.3% | SK-MEL-28 melanoma 98.9% | SK-MEL-2 melanoma 109% | EKVX NSCLC 42.8% | SN12C renal 63.7% | TK-10 renal 104% | ACHN renal 50.1% | CAKI-1 renal 21.6% | MOLT-4 leukemia 52%

Nc1ncc(-c2ccc3ncnc(N4CCc5cc(F)c(Cl)cc54)c3c2)cn1
inactive: HCT-15 colon 18.2% | HT29 colon 24.1% | SNB-19 CNS 43% | U251 CNS 45% | PC-3 prostate 10.5% | SK-MEL-5 melanoma 29.2% | UACC-62 melanoma 22.2% | SK-MEL-28 melanoma 40.5% | SK-MEL-2 melanoma 17.1% | SN12C renal 17.9% | ACHN renal 13.4%
active: SNB-75 CNS -32.2% | LOX IMVI melanoma 9.68% | EKVX NSCLC -9.64% | UO-31 renal 7.96% | TK-10 renal -15% | CAKI-1 renal -9.07% | MOLT-4 leukemia -20.9%

CC(=O)Nc1cccc(Nc2nc(N[C@H](C)c3ccccc3)c3ccccc3n2)c1
inactive: HCT-15 colon 41.5% | HT29 colon 41.1% | SNB-75 CNS 30.6% | SNB-19 CNS 74% | U251 CNS 74.4% | PC-3 prostate 45.5% | SK-MEL-5 melanoma 38.8% | UACC-62 melanoma 65.5% | LOX IMVI melanoma 45.6% | SK-MEL-28 melanoma 74.6% | SK-MEL-2 melanoma 73.6% | EKVX NSCLC 52% | SN12C renal 53.9% | UO-31 renal 40.5% | TK-10 renal 68.1% | ACHN renal 77.9% | CAKI-1 renal 35.8% | A498 renal 22.8% | MOLT-4 leukemia 16.8%

Cc1noc(C)c1CSc1nc2ccccc2n1-c1ccccc1
inactive: HCT-15 colon 106% | HT29 colon 106% | SNB-75 CNS 30.9% | SNB-19 CNS 96.5% | U251 CNS 102% | PC-3 prostate 100% | SK-MEL-5 melanoma 94.4% | UACC-62 melanoma 72.5% | LOX IMVI melanoma 88.2% | SK-MEL-28 melanoma 111% | SK-MEL-2 melanoma 107% | EKVX NSCLC 65.2% | SN12C renal 81.4% | UO-31 renal 48.8% | TK-10 renal 58.9% | ACHN renal 96.1% | CAKI-1 renal 41.6% | A498 renal 48.1% | MOLT-4 leukemia 97%

COc1cc(-c2nn(C(C)(C)C)cc2-c2ccnc(NCCCNS(=O)(=O)c3ccc(F)cc3)n2)ccc1Cl
inactive: HCT-15 colon 59.7% | HT29 colon 73.2% | SNB-75 CNS 48.1% | SNB-19 CNS 92.9% | U251 CNS 89.3% | PC-3 prostate 51.5% | SK-MEL-5 melanoma 85% | UACC-62 melanoma 72.2% | LOX IMVI melanoma 74.8% | SK-MEL-28 melanoma 89.8% | SK-MEL-2 melanoma 86.9% | EKVX NSCLC 39% | SN12C renal 52.5% | UO-31 renal 42.3% | TK-10 renal 68.8% | ACHN renal 83.6% | CAKI-1 renal 25% | A498 renal 51.9% | MOLT-4 leukemia 49.5%

COc1ccc(S(=O)(=O)NCCCNc2nccc(-c3cn(C(C)(C)C)nc3-c3ccc(Cl)c(OC)c3)n2)cc1
inactive: HCT-15 colon 78.5% | HT29 colon 81% | SNB-75 CNS 50.5% | SNB-19 CNS 96.3% | U251 CNS 98.9% | PC-3 prostate 58.3% | SK-MEL-5 melanoma 85.8% | UACC-62 melanoma 61.2% | LOX IMVI melanoma 72.7% | SK-MEL-28 melanoma 98.9% | SK-MEL-2 melanoma 89.7% | EKVX NSCLC 47.2% | SN12C renal 57.1% | UO-31 renal 44.5% | TK-10 renal 60.3% | ACHN renal 84.6% | CAKI-1 renal 25.5% | MOLT-4 leukemia 60.6%

COc1ccc(/C(N)=N/C(N)=N/c2nc3ccccc3s2)cc1
inactive: HCT-15 colon 62.6% | HT29 colon 104% | SNB-75 CNS 23.5% | SNB-19 CNS 86.2% | U251 CNS 68% | PC-3 prostate 62% | SK-MEL-5 melanoma 72% | UACC-62 melanoma 59.6% | LOX IMVI melanoma 22.8% | SK-MEL-28 melanoma 79.6% | SK-MEL-2 melanoma 66.7% | EKVX NSCLC 61% | SN12C renal 79% | UO-31 renal 57.4% | TK-10 renal 117% | ACHN renal 80.8% | CAKI-1 renal 40% | A498 renal 64.9% | MOLT-4 leukemia 74.6%

C#CCNC1CCC(c2csc(C#C)n2)=C1C (stereo not given)
inactive: HCT-15 colon 96.6% | HT29 colon 50.7% | SNB-75 CNS 113% | SNB-19 CNS 90.6% | PC-3 prostate 80.8% | SK-MEL-5 melanoma 90% | UACC-62 melanoma 76.8% | SK-MEL-28 melanoma 97% | SK-MEL-2 melanoma 101% | EKVX NSCLC 24.8% | SN12C renal 65.4% | UO-31 renal 44.7% | TK-10 renal 130% | CAKI-1 renal 58.3% | MOLT-4 leukemia 84.7%
active: U251 CNS 4.13% | LOX IMVI melanoma -90.7% | ACHN renal -88.2% | CCRF-CEM leukemia -9.98%

C=C(C)[C@@H]1CC[C@]2(C(=O)NCCCCCN(CCC#N)CCC#N)CC[C@]3(C)[C@H](CC[C@@H]4[C@@]5(C)CCC(=O)C(C)(C)[C@@H]5CC[C@]43C)[C@@H]12
inactive: HCT-15 colon 105% | HT29 colon 108% | SNB-75 CNS 62.1% | SNB-19 CNS 107% | U251 CNS 115% | PC-3 prostate 92.3% | SK-MEL-5 melanoma 99.5% | UACC-62 melanoma 84% | LOX IMVI melanoma 87.8% | SK-MEL-28 melanoma 108% | SK-MEL-2 melanoma 106% | EKVX NSCLC 75.2% | SN12C renal 89.3% | UO-31 renal 71.6% | TK-10 renal 74.7% | ACHN renal 98.7% | CAKI-1 renal 61.1% | A498 renal 48.9% | MOLT-4 leukemia 92%

C=C(C)[C@@H]1CC[C@]2(COP(=O)(OCC)OCC)CC[C@]3(C)[C@H](CC[C@@H]4[C@@]5(C)CCCNC(C)(C)[C@@H]5CC[C@]43C)[C@@H]12
active: HT29 colon 5.58% | LOX IMVI melanoma -87.9% | SK-MEL-28 melanoma -38.2% | MOLT-4 leukemia -29.8%
inactive: HCT-15 colon 16.6% | SNB-75 CNS 37% | SNB-19 CNS 58.3% | U251 CNS 37.4% | PC-3 prostate 26.3% | SK-MEL-5 melanoma 37.4% | UACC-62 melanoma 80.3% | SK-MEL-2 melanoma 92.7% | EKVX NSCLC 40.4% | SN12C renal 46.6% | UO-31 renal 30.9% | TK-10 renal 58.9% | ACHN renal 59.2% | CAKI-1 renal 29.1% | A498 renal 55%

CC1(C)[C@@H](O)CC[C@]2(C)[C@H]3CC[C@@H]4[C@H]5[C@H](C(=O)/C=C\c6ccc([N+](=O)[O-])cc6)CC[C@]5(O)CC[C@@]4(C)[C@]3(C)CC[C@@H]12
active: LOX IMVI melanoma -7.58%
inactive: HCT-15 colon 27.5% | HT29 colon 46.1% | SNB-75 CNS 42.1% | SNB-19 CNS 62.2% | U251 CNS 69.9% | PC-3 prostate 47.9% | SK-MEL-5 melanoma 75.8% | UACC-62 melanoma 48.9% | SK-MEL-28 melanoma 46% | SK-MEL-2 melanoma 102% | EKVX NSCLC 53.1% | SN12C renal 73.5% | UO-31 renal 55.2% | TK-10 renal 123% | ACHN renal 45.5% | CAKI-1 renal 27.4% | CCRF-CEM leukemia 12% | MOLT-4 leukemia 22.9%

O=C(O)c1cn(C2CC2)c2cc(N3CCN(C(=O)CN4C(=O)CSC4=O)CC3)c(F)cc2c1=O
inactive: HCT-15 colon 112% | HT29 colon 112% | SNB-75 CNS 45.3% | SNB-19 CNS 100% | U251 CNS 115% | PC-3 prostate 91.2% | SK-MEL-5 melanoma 102% | UACC-62 melanoma 91% | LOX IMVI melanoma 102% | SK-MEL-28 melanoma 101% | SK-MEL-2 melanoma 113% | EKVX NSCLC 74.4% | SN12C renal 91.7% | UO-31 renal 56.4% | TK-10 renal 73.5% | ACHN renal 93.7% | CAKI-1 renal 76.2% | A498 renal 101% | MOLT-4 leukemia 109%

O=S(=O)(NC1c2ccccc2C[C@H]1O)c1ccc(Cl)cc1Cl (stereo not given in full)
inactive: HCT-15 colon 94.6% | HT29 colon 109% | SNB-75 CNS 86.4% | SNB-19 CNS 96.3% | U251 CNS 98.7% | PC-3 prostate 84.1% | SK-MEL-5 melanoma 99.4% | UACC-62 melanoma 74.9% | LOX IMVI melanoma 93.3% | SK-MEL-28 melanoma 102% | SK-MEL-2 melanoma 101% | SN12C renal 96.8% | UO-31 renal 68.7% | TK-10 renal 119% | ACHN renal 96.2% | CAKI-1 renal 82.4% | A498 renal 103% | CCRF-CEM leukemia 105% | MOLT-4 leukemia 105%

O=C(NNc1nc2cc(F)cc(F)c2n2cccc12)c1cnccn1
active: UACC-62 melanoma 5.21% | LOX IMVI melanoma 5.06% | EKVX NSCLC 8.74% | MOLT-4 leukemia 1.8%
inactive: HCT-15 colon 24.8% | HT29 colon 26.2% | SNB-75 CNS 49.2% | SNB-19 CNS 25% | U251 CNS 16.2% | PC-3 prostate 24.1% | SK-MEL-5 melanoma 14.2% | SK-MEL-28 melanoma 25.8% | SK-MEL-2 melanoma 32.6% | SN12C renal 25.5% | UO-31 renal 18.1% | TK-10 renal 21.9% | ACHN renal 14.5% | A498 renal 11.1% | CCRF-CEM leukemia 10.6%

CCCCCc1ccc(S(=O)(=O)Nc2cc(-c3csc(NC(=O)CN4CCN(C)CC4)n3)ccc2OC)cc1
active: HCT-15 colon -58.9% | HT29 colon -31.1% | SNB-19 CNS 6.64% | U251 CNS -18.2% | SK-MEL-5 melanoma -93.5% | UACC-62 melanoma -58.5% | LOX IMVI melanoma -94% | SK-MEL-28 melanoma -69.4% | UO-31 renal -92.7% | ACHN renal 3.55% | CAKI-1 renal -15.5% | CCRF-CEM leukemia 2.18%
inactive: SNB-75 CNS 91.2% | PC-3 prostate 23.2% | SK-MEL-2 melanoma 73.6% | SN12C renal 11.8% | TK-10 renal 103% | A498 renal 75.2%
